Measurements taken from the supplement of paper PMC6897291.
Structures can show the parent of a compound that is named as a salt.

test system: U-2932; assay: growth inhibition by drug alone (1 - RLU/untreated control) (fraction); higher = stronger inhibition; details: 10 nM; time (day): 3; 177Lu-lilotomab satetraxetan 0 ug/ml
Method in brief: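 RIVA or U-2932 cells, untreated or pretreated 18 h with a radiolabelled anti-CD37 antibody conjugate (~600 MBq/mg; 0.5 µg/ml RIVA, 1 µg/ml U-2932), were washed and seeded at 3,000 cells/well on plates pre-printed with the Selleck Cambridge Cancer Compound library. Doses were 10/100 nM (RIVA) or 10/1,000 nM (U-2932). RealTime-Glo luminescence was read daily from day 3 after 1 h at 37°C. Growth inhibition is 1 − RLU/mean of 48 untreated no-drug wells per plate.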

SMILES | growth inhibition by drug alone
Nc1nc2[nH]cc(CCc3ccc(C(=O)N[C@@H](CCC(=O)O)C(=O)O)cc3)c2c(=O)[nH]1 [Pemetrexed] | -0.0147
COc1cc2nccc(Oc3ccc(NC(=O)Nc4cc(C)on4)c(Cl)c3)c2cc1OC [Tivozanib (AV-951)] | 0.14
CCC(=O)N1CCN(c2ccc(-n3c(=O)ccc4cnc5ccc(-c6cnc7ccccc7c6)cc5c43)cc2C(F)(F)F)CC1 [Torin 1] | 0.203
COc1cccc2c1C(=O)c1c(O)c3c(c(O)c1C2=O)C[C@@](O)(C(=O)CO)C[C@@H]3O[C@H]1C[C@H](N)[C@@H](O)[C@H](C)O1 [Epirubicin Hydrochloride] | 0.0435
Clc1ccc(Nc2nnc(Cc3ccncc3)c3ccccc23)cc1 [Vatalanib dihydrochloride (PTK787)] | 0.0493
COc1cc2nccc(Oc3ccc(NC(=O)C4(C(=O)Nc5ccc(F)cc5)CC4)cc3)c2cc1OC [XL-184 free base (Cabozantinib)] | 0.15
C[C@@H](O[C@H]1OCCN(Cc2n[nH]c(=O)[nH]2)[C@H]1c1ccc(F)cc1)c1cc(C(F)(F)F)cc(C(F)(F)F)c1 [Aprepitant (MK-0869)] | -0.0806
COc1cc2c(cc1O)CC[C@@H]1[C@@H]2CC[C@]2(C)[C@@H](O)CC[C@@H]12 [2-Methoxyestradiol] | -0.0505
CNCc1ccc(-c2[nH]c3cc(F)cc4c3c2CCNC4=O)cc1 | 0.062
CC[C@@]1(O)C(=O)OCc2c1cc1n(c2=O)Cc2cc3c(CN(C)C)c(O)ccc3nc2-1 [Topotecan HCl] | 0.427
